The values below come from PubChem BioAssay (EPA / NIEHS).

Calls of active or inactive are those of the source. The calls were made as follows: active = hit-call score of the fitted dose curve at least 0.9, where 1 is the maximum; inactive = score below 0.9.

What all share (details): mRNA level, 48 h; actives raise or lower the signal
Read-out in assay [1]: DNA damage-inducible transcript 3 (DDIT3), DDIT3 (gene 1649)
In words: LTEA_HepaRG_DDIT3: Life Technologies and Expression Analysis (LTEA) Assay for DNA damage-inducible transcript 3 (DDIT3) using HepaRG (AID 2283488). The procedure, abridged:
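Cells are human HepaRG liver cells treated for 48 h with eight half-log concentrations up to 100 uM in 0.5% DMSO. Transcript levels come from qRT-PCR normalized to three housekeeping genes, with activity fitted in both directions relative to vehicle.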

Read-out in assay [2]: Pro-epidermal growth factor (Homo sapiens) (UniProt P01133)
In words: LTEA_HepaRG_EGF: Life Technologies and Expression Analysis (LTEA) Assay for Epidermal growth factor (EGF) using HepaRG (AID 2283489). The procedure, abridged: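 Differentiated human HepaRG cells, plated 48 h then switched to serum-free induction medium, were exposed for 48 h to test chemicals (8-point half-log series, top 100 uM, 0.5% DMSO). EGF mRNA was quantified by qRT-PCR, normalized to ACTB, GAPDH, POLR2A.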

Read-out in assay [3]: Early growth response protein 1 (EGR1) transcription factor, EGR1 (gene 1958)
As to the kind of experiment: LTEA_HepaRG_EGR1: Life Technologies and Expression Analysis (LTEA) Assay for Early growth response protein 1 (EGR1) transcription factor using HepaRG (AID 2283490). The essentials:
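EGR1 transcript levels quantified by qRT-PCR (Fluidigm arrays) against three housekeeping genes after 48 h chemical exposure of HepaRG cells. Eight-point half-log series topping at 100 uM, 0.5% DMSO vehicle, analyzed for gain or loss.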

Read-out in assay [4]: Ezrin (EZR), EZR (gene 7430)
In words: LTEA_HepaRG_EZR: Life Technologies and Expression Analysis (LTEA) Assay for Ezrin (EZR) using HepaRG (AID 2283491). The essentials:
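Differentiated human HepaRG cells, 48 h after plating, were exposed in serum-free induction medium for 48 hours to eight half-log concentrations up to 100 uM in 0.5% DMSO. EZR mRNA was measured by TaqMan qRT-PCR, normalized to ACTB, GAPDH and POLR2A, and fitted bidirectionally against DMSO.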

Read-out in another assay: CYP3A5 (gene 1577)
In words: LTEA_HepaRG_CYP3A5: Life Technologies and Expression Analysis (LTEA) Assay for CYP3A5 using HepaRG (AID 2283493). The procedure, abridged: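 Human HepaRG hepatic cells receive 48 h chemical treatment at eight concentrations (half-log steps from 100 uM) in 0.5% DMSO. Expression of CYP3A5 is quantified by Fluidigm qRT-PCR and normalized to three reference genes.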

Read-out in assay [5]: Fatty Acid-Binding Protein 1 (FABP1), FABP1 (gene 2168)
As to the kind of experiment: LTEA_HepaRG_FABP1: Life Technologies and Expression Analysis (LTEA) Assay for Fatty Acid-Binding Protein 1 (FABP1) using HepaRG (AID 2283494). The essentials:
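FABP1 expression by TaqMan qRT-PCR, normalised to three housekeeping genes, in HepaRG cells after 48 h chemical treatment. Eight-point half-log series topping at 100 uM in 0.5% DMSO, duplicates; gain or loss fitted relative to vehicle.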

Read-out in assay [6]: Cytochrome P450 4A22 (Homo sapiens) (UniProt Q5TCH4)
In words: LTEA_HepaRG_CYP4A22: Life Technologies and Expression Analysis (LTEA) Assay for Cytochrome P450 4A22 (CYP4A22) using HepaRG (AID 2283495). The procedure, abridged:
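qRT-PCR of CYP4A22 mRNA (Fluidigm TaqMan, normalized to three housekeeping genes) after 48 h chemical exposure of HepaRG cells; 8-point half-log series, top 100 uM, 0.5% DMSO vehicle. Bidirectional curve fitting vs DMSO baseline.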

Read-out in assay [7]: Glutathione S-Transferase (GSTA2), GSTA2 (gene 2939)
In words: LTEA_HepaRG_GSTA2: Life Technologies and Expression Analysis (LTEA) Assay for Glutathione S-Transferase (GSTA2) using HepaRG (AID 2283497). The procedure, abridged: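 GSTA2 transcript levels came from Fluidigm TaqMan qRT-PCR normalized to three housekeeping genes, fitted in both directions against DMSO. HepaRG cultures received chemicals for 48 h in serum-free induction medium (0.5% DMSO), 8 half-log concentrations up to 100 uM, duplicate.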

Read-out in assay [8]: Glutamate-cysteine ligase catalytic (GCLC), GCLC (gene 2729)
In words: LTEA_HepaRG_GCLC: Life Technologies and Expression Analysis (LTEA) Assay for Glutamate-cysteine ligase catalytic (GCLC) using HepaRG (AID 2283498). The essentials: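 Expression by TaqMan qRT-PCR, normalized to three housekeeping genes (ACTB, GAPDH, POLR2A), with up- or down-regulation fitted against DMSO. HepaRG cells dosed in duplicate for 48 h with 8 half-log concentrations up to 100 uM, vehicle 0.5% DMSO.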

Read-out in assay [9]: growth arrest and DNA damage 45 (GADD45G), GADD45G (gene 10912)
In words: LTEA_HepaRG_GADD45G: Life Technologies and Expression Analysis (LTEA) Assay for growth arrest and DNA damage 45 (GADD45G) using HepaRG (AID 2283499). The procedure, abridged: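 Differentiated human HepaRG cells in serum-free induction medium were exposed for 48 h to 8 half-log concentrations up to 100 uM in 0.5% DMSO, in duplicate. GADD45G mRNA was measured by TaqMan qRT-PCR, normalised to ACTB, GAPDH and POLR2A, and fitted bidirectionally against DMSO.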

Read-out in assay [10]: Heat shock 70 kDa protein 1 (HSPA1A), gene 3303
As to the kind of experiment: LTEA_HepaRG_HSPA1A: Life Technologies and Expression Analysis (LTEA) Assay for Heat shock 70 kDa protein 1 (HSPA1A) using HepaRG (AID 2283502). The essentials:
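Cells were plated and cultured for 48 h, then switched to serum-free induction medium. Chemicals were added at eight half-log concentrations up to 100 uM for 48 h. RNA was then isolated and HSPA1A measured by qRT-PCR with bidirectional curve fitting against DMSO.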

Read-out in assay [11]: Hypoxia-inducible factor 1-alpha (Homo sapiens) (UniProt Q16665)
In words: LTEA_HepaRG_HIF1A: Life Technologies and Expression Analysis (LTEA) Assay for Hypoxia-inducible factor 1 (HIF1A) Trancription factor using HepaRG (AID 2283503). The essentials:
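HIF1A transcript level read by qRT-PCR (ACTB, GAPDH, POLR2A normalization) after 48 h chemical exposure of HepaRG cultures. Eight half-log concentrations, top 100 uM, 0.5% DMSO vehicle, duplicates; bidirectional curve fit against DMSO baseline.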

Read-out in assay [12]: 3-Hydroxy-3-Methylglutaryl-CoA Synthase 2 (HMGCS2), HMGCS2 (gene 3158)
As to the kind of experiment: LTEA_HepaRG_HMGCS2: Life Technologies and Expression Analysis (LTEA) Assay for 3-Hydroxy-3-Methylglutaryl-CoA Synthase 2 (HMGCS2) using HepaRG (AID 2283504). The procedure, abridged: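 Differentiated human HepaRG cells were exposed in duplicate for 48 h in serum-free induction medium to eight concentrations (top 100 uM, half-log steps, 0.5% DMSO). HMGCS2 mRNA was quantified by TaqMan qRT-PCR, normalised to ACTB, GAPDH and POLR2A, then fitted bidirectionally against DMSO.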

Read-out in the next assay: HGF (gene 3082)
As to the kind of experiment: LTEA_HepaRG_HGF: Life Technologies and Expression Analysis (LTEA) Assay for Hepatocyte Growth Facto (HGF) using HepaRG (AID 2283505). The essentials:
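Differentiated human HepaRG cells in serum-free induction medium were exposed in duplicate for 48 h to eight concentrations (top 100 uM, half-log steps, 0.5% DMSO). HGF mRNA was quantified by qRT-PCR, normalized to ACTB, GAPDH and POLR2A.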

Read-out in assay [13]: Intercellular Adhesion Molecule 1 (ICAM1), ICAM1 (gene 3383)
As to the kind of experiment: LTEA_HepaRG_ICAM1: Life Technologies and Expression Analysis (LTEA) Assay for Intercellular Adhesion Molecule 1 (ICAM1) using HepaRG (AID 2283507). The procedure, abridged: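 Differentiated HepaRG cells in serum-free induction medium were exposed in duplicate for 48 h to eight half-log concentrations up to 100 uM in 0.5% DMSO. Transcript levels were measured by qRT-PCR normalized to ACTB, GAPDH and POLR2A; bidirectional fits relative to DMSO.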

Read-out in assay [14]: Cytochrome P450 3A7 (Homo sapiens) (UniProt P24462)
As to the kind of experiment: LTEA_HepaRG_CYP3A7: Life Technologies and Expression Analysis (LTEA) Assay for CYP3A7 using HepaRG (AID 2283492). The procedure, abridged:
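HepaRG cells plated 48 h, then dosed in serum-free induction medium for 48 h at 8 concentrations (top 100 uM, half-log steps, 0.5% DMSO). CYP3A7 mRNA by qRT-PCR, normalised to ACTB/GAPDH/POLR2A; bidirectional fit versus DMSO.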

Read-out in assay [15]: Insulin Like Growth Factor 1 (IGF1), IGF1 (gene 3479)
As to the kind of experiment: LTEA_HepaRG_IGF1: Life Technologies and Expression Analysis (LTEA) Assay for Insulin Like Growth Factor 1 (IGF1) using HepaRG (AID 2283506). The essentials:
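Cells are thawed, plated and cultured 48 h, then exposed in duplicate to chemical (highest 100 uM, half-log steps, 0.5% DMSO) for another 48 h. Total RNA is analysed by Fluidigm qRT-PCR for IGF1 expression relative to vehicle.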

Read-out in assay [16]: Glutamate-cysteine ligase regulatory (GCLM), GCLM (gene 2730)
In words: LTEA_HepaRG_GCLM: Life Technologies and Expression Analysis (LTEA) Assay for Glutamate-cysteine ligase regulatory (GCLM) using HepaRG (AID 2283500). The procedure, abridged:
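Endpoint is GCLM transcript level by qRT-PCR, normalized to three housekeeping genes, after 48 h chemical exposure of human HepaRG cells (0.5% DMSO vehicle, top 100 uM, half-log dilutions). Fitting was bidirectional relative to DMSO.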

Read-out in assay [17]: Glutathione S-transferase M3 (GSTM3), GSTM3 (gene 2947)
As to the kind of experiment: LTEA_HepaRG_GSTM3: Life Technologies and Expression Analysis (LTEA) Assay for Glutathione S-transferase M3 (GSTM3) using HepaRG (AID 2283501). The procedure, abridged: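 Differentiated HepaRG cells in serum-free induction medium were exposed in duplicate for 48 h to 8 half-log concentrations up to 100 uM in 0.5% DMSO. GSTM3 mRNA was measured by TaqMan qRT-PCR, normalized to ACTB/GAPDH/POLR2A, and fitted bidirectionally versus DMSO.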

Chain of Hypoxia-inducible factor 1-alpha (Homo sapiens) (Q16665 whole entry, looked up): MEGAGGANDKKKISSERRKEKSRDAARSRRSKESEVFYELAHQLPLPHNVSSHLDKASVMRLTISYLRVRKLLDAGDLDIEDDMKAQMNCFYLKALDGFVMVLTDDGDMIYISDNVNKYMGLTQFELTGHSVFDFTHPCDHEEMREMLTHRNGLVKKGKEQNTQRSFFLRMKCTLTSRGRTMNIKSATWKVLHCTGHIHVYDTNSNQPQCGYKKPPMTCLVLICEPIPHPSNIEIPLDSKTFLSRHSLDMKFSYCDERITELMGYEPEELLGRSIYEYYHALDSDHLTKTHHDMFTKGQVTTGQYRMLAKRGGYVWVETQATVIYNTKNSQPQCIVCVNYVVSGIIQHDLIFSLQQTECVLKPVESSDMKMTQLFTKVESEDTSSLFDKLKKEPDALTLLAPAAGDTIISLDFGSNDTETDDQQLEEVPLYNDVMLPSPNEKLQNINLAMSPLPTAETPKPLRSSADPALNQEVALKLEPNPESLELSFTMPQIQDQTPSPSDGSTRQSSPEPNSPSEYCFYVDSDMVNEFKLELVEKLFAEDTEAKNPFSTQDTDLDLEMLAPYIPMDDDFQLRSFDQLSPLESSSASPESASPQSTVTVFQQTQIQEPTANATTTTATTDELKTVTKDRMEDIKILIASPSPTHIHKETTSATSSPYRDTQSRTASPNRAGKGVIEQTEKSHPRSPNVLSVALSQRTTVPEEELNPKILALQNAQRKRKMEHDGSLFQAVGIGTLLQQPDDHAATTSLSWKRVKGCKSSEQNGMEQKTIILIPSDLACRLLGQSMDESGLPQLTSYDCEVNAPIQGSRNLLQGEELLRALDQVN
Chain of Cytochrome P450 3A7 (Homo sapiens) (P24462 whole entry, looked up): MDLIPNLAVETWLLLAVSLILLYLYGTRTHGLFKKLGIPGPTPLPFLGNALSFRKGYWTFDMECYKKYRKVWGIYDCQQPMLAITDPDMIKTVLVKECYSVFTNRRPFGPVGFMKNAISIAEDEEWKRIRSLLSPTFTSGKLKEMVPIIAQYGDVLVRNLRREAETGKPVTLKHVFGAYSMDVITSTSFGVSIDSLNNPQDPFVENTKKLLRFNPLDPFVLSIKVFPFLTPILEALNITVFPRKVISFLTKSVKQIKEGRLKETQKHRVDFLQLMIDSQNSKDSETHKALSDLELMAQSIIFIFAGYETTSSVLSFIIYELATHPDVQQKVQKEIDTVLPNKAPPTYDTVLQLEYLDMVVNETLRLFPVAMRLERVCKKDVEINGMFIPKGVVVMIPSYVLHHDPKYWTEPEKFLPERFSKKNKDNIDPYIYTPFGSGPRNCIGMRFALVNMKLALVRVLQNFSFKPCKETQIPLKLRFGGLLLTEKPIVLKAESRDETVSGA

Turning to `C[Si](Cn1cncn1)(c1ccc(F)cc1)c1ccc(F)cc1`, the AC50 in assay [1] was 31.9 µM (active); in assay [5], 76.9 µM (active); in [6] it was 15.8 µM (active); in [7], 72.5 µM (active); in assay [9], 33.9 µM (active); in [12] it was 47.6 µM (active). In assay [13], the AC50 was 81.1 µM (active). Moreover, the result (in [2]; in [3]; in [4]; in the assay with CYP3A5 (gene 1577); in [8]; in assay [10]) was inactive. The result (in [11]; in the assay with HGF (gene 3082)) was inactive.
As for `FC(F)C(F)(F)OCC(Cn1cncn1)c1ccc(Cl)cc1Cl` (configuration not stated), the AC50 was 28.7 µM (active) in assay [1]; 11.1 µM (active) in [3]; 49.8 µM (active) in [14]; 83 µM (active) in the assay with CYP3A5 (gene 1577); 34.8 µM (active) in [5]; 16.6 µM (active) in assay [6]. Moreover, the concentration at half-maximal activity (AC50) is 38.7 µM (active) in [7]; 11.1 µM (active) in [9]; 83.4 µM (active) in [10]; 76.4 µM (active) in assay [11]; 39.5 µM (active) in [12]; 87.2 µM (active) with HGF (gene 3082). Moreover, the AC50 in assay [15] is 33.4 µM (active); in assay [13], 31.9 µM (active). The compound was called inactive in assay [2] and in [8].
In the case of `CCC(=O)Nc1ccc(Cl)c(Cl)c1`, the result (in [1]; in assay [2]; in assay [3]; in assay [4]; with CYP3A5 (gene 1577); in assay [6]) was inactive. Besides, the call (in assay [8]; in assay [9]; in assay [17]; in assay [11]; in [12]; with HGF (gene 3082)) was inactive. Further, the outcome in assay [15] and in [13] was inactive. Further, the values for the AC50 in assay [5], in assay [7] and in assay [16] were 9.92 µM (active), 72.5 µM (active) and 50 µM (active), respectively.
For the compound `CN(C)NC(=O)CCC(=O)O`, the compound was classed as inactive (in [1]; in [2]; in assay [3]; in assay [4]; with CYP3A5 (gene 1577); in [5]). Further, the compound was classed as inactive in assay [6], in assay [7], in assay [8], in [9], in [17] and in assay [10]. In addition, the call (in assay [11]; in assay [12]; with HGF (gene 3082); in [15]; in assay [13]) was inactive.
Turning to `C#CCC1=C(C)C(OC(=O)C2C(C=C(C)C)C2(C)C)CC1=O` (configuration not stated), the call (in assay [1]; in assay [4]; with CYP3A5 (gene 1577); in assay [7]; in assay [8]; in [9]) was inactive. For the same compound, the compound was classed as inactive (in [10]; in [11]; in assay [12]; in the assay with HGF (gene 3082); in [13]). Further, the concentration at half-maximal activity (AC50) was 11.1 µM (active) in [2], 49.8 µM (active) in assay [3], 49.8 µM (active) in assay [5] and 81.5 µM (active) in assay [6].
For `CC(C)N(C(=O)SCC(Cl)=C(Cl)Cl)C(C)C`, the outcome (in [1]; in [2]; in assay [3]; in assay [4]; in the assay with CYP3A5 (gene 1577); in assay [5]) was inactive. For the same compound, the call in [6], in assay [7], in [8], in assay [9], in assay [16] and in assay [17] was inactive. For the same compound, the result (in assay [10]; in assay [11]; in assay [12]; with HGF (gene 3082); in assay [13]) was inactive.

As usually defined, the AC50 is the concentration at which the activity in the assay is half-maximal.
